PubChem BioAssay (NCI)
Compounds without any hit were thinned out: in the full panel of roughly 83,000, 20% have a hit.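 Each cell line was grown in a 96-well plate and treated with one concentration of compound for 48 hours. Values below 10 were considered active.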 Calls of active or inactive are those of the source.

Assays:
Assay in all cases: NCI-60 one-dose screen, 48 h (100 = growth as untreated, 0 = no growth, -100 = all killed)
Conditions in all cases: 10 µM unless noted
HCT-15 colon = system: HCT-15 colon
HT29 colon = system: HT29 colon
SNB-75 CNS = system: SNB-75 CNS
U251 CNS = system: U251 CNS
PC-3 prostate = system: PC-3 prostate
SK-MEL-5 melanoma = system: SK-MEL-5 melanoma
UACC-62 melanoma = system: UACC-62 melanoma
LOX IMVI melanoma = system: LOX IMVI melanoma
SK-MEL-28 melanoma = system: SK-MEL-28 melanoma

Measured: growth

NC(N)=N/N=C\c1cccc(OCc2ccccc2)c1
inactive: HCT-15 colon 45% | SNB-75 CNS 63.8% | U251 CNS 23.3% | PC-3 prostate 71.5% | SK-MEL-5 melanoma 33% | UACC-62 melanoma 84.9% | LOX IMVI melanoma 51% | SK-MEL-28 melanoma 86%
active: HT29 colon 1.4%

Nc1n[nH]c2ccc([C@@H]3Nc4c(F)cc5[nH]ncc5c4[C@H]4C5CCC(C5)[C@@H]34)cc12 (some centres not stated)
active: SNB-75 CNS 7.8% | SK-MEL-5 melanoma 4.3%
inactive: HCT-15 colon 19.8% | HT29 colon 11.7% | U251 CNS 14.3% | PC-3 prostate 22.8% | UACC-62 melanoma 38.1% | LOX IMVI melanoma 20.3% | SK-MEL-28 melanoma 49.2%

COc1cc(C)cc2oc3oc(=O)c(-c4csc(-c5cc6ccccc6oc5=O)n4)cc3c(=O)c12
inactive: HCT-15 colon 114% | HT29 colon 110% | SNB-75 CNS 113% | U251 CNS 110% | PC-3 prostate 104% | SK-MEL-5 melanoma 99.9% | UACC-62 melanoma 99.2% | LOX IMVI melanoma 94.6% | SK-MEL-28 melanoma 109%

CCCc1n(Cc2ccc3ccccc3n2)cc[n+]1Cc1ccc2ccccc2c1
inactive: HCT-15 colon 82% | U251 CNS 11.2%
active: HT29 colon 3.72% | SNB-75 CNS -6% | PC-3 prostate 5.35% | SK-MEL-5 melanoma -91.9% | UACC-62 melanoma -46.7% | LOX IMVI melanoma -63.8% | SK-MEL-28 melanoma 9.91%

CC(OC(=O)Nc1cccc(Cl)c1)C(=O)O (configuration not stated)
inactive: HCT-15 colon 104% | HT29 colon 102% | SNB-75 CNS 84.6% | U251 CNS 102% | PC-3 prostate 93% | SK-MEL-5 melanoma 107% | UACC-62 melanoma 91.8% | LOX IMVI melanoma 96.9% | SK-MEL-28 melanoma 112%

NC(=S)N/N=C(/c1cccs1)C1CC1
inactive: HCT-15 colon 71% | HT29 colon 58.4% | SNB-75 CNS 77.2% | U251 CNS 72.9% | PC-3 prostate 63.5% | SK-MEL-5 melanoma 106% | UACC-62 melanoma 98.8% | LOX IMVI melanoma 68.3% | SK-MEL-28 melanoma 101%

C/C=C(\C)C(C(=O)NC1CCCCC1)N(C(=O)C1CCc2cc(F)ccc2O1)c1ccc([N+](=O)[O-])cc1 (configuration not stated)
inactive: HCT-15 colon 74% | HT29 colon 74.4% | SNB-75 CNS 72.8% | U251 CNS 93.1% | PC-3 prostate 72.7% | SK-MEL-5 melanoma 42.1% | UACC-62 melanoma 70.1% | LOX IMVI melanoma 87.7%

CCN(CC)CCCC(C)N/C(c1cccc(OC)c1)=c1\c(=O)[nH]n(-c2c3ccccc3nc3ccccc23)c(=O)\c1=C(/NC(C)CCCN(CC)CC)c1cccc(OC)c1 (configuration not stated)
active: HCT-15 colon 2.74% | HT29 colon -68% | SNB-75 CNS -22.5% | U251 CNS -73% | PC-3 prostate -57.7% | SK-MEL-5 melanoma -98.9% | UACC-62 melanoma -77.9% | LOX IMVI melanoma -66.1% | SK-MEL-28 melanoma -96%

CC(=O)[C@H]1CC[C@H]2[C@@H]3CC[C@H]4CC=CC[C@]4(C)[C@H]3CC[C@]12C
inactive: HCT-15 colon 89.8% | HT29 colon 79.4% | SNB-75 CNS 74.1% | U251 CNS 102% | PC-3 prostate 58% | SK-MEL-5 melanoma 98.8% | UACC-62 melanoma 79.9% | LOX IMVI melanoma 95.4% | SK-MEL-28 melanoma 89.1%

CCCCNCC(O)c1cc(-c2ccc(C(F)(F)F)cc2)nc(-c2ccc(C(F)(F)F)cc2)c1 (configuration not stated)
active: HCT-15 colon -64.7% | HT29 colon -77% | SNB-75 CNS -85% | U251 CNS -92.1% | PC-3 prostate -81.1% | SK-MEL-5 melanoma -24.2% | UACC-62 melanoma -83.4% | LOX IMVI melanoma -67.2% | SK-MEL-28 melanoma -85.3%

COc1ccc(Sc2[nH]c(C=O)c3ccccc23)cc1
inactive: HCT-15 colon 63.1% | HT29 colon 19.4% | U251 CNS 76.6% | SK-MEL-5 melanoma 70.1% | UACC-62 melanoma 46.7% | LOX IMVI melanoma 70.3% | SK-MEL-28 melanoma 81.9%
active: SNB-75 CNS 6.71%

NS(=O)(=O)c1ccc(N2N=C(c3cccs3)CC2c2ccccc2O)cc1 (configuration not stated)
inactive: SNB-75 CNS 30.5% | UACC-62 melanoma 24.2% | LOX IMVI melanoma 13.5% | SK-MEL-28 melanoma 27.3%
active: HCT-15 colon 4.16% | HT29 colon -25.6% | U251 CNS 0.571% | PC-3 prostate 8.13% | SK-MEL-5 melanoma -29.1%

COc1ccc(NC(=O)c2ccc(C(F)(F)F)nc2Nc2ccc(Cl)cc2C)cc1Cl
inactive: HCT-15 colon 22.4% | HT29 colon 26.6% | SNB-75 CNS 35% | U251 CNS 20.3% | PC-3 prostate 10.2% | SK-MEL-5 melanoma 28.2% | UACC-62 melanoma 15.3% | LOX IMVI melanoma 13.4%

CCCCN(CCCC)CCC(=O)c1ccc(OC)c2ccccc12
inactive: HCT-15 colon 99.7% | HT29 colon 98% | SNB-75 CNS 97.7% | U251 CNS 86.7% | PC-3 prostate 84.7% | SK-MEL-5 melanoma 101% | UACC-62 melanoma 93.5% | LOX IMVI melanoma 78.9% | SK-MEL-28 melanoma 154%

COc1ccc(/C=C(/C(=O)N2CCN(c3ccccc3)CC2)c2cc(OC)c(OC)c(OC)c2)cc1O
inactive: HCT-15 colon 12.8% | HT29 colon 48.4% | SNB-75 CNS 67.8% | PC-3 prostate 23.4% | UACC-62 melanoma 27.1% | LOX IMVI melanoma 14.7% | SK-MEL-28 melanoma 62.3%
active: U251 CNS 8.04% | SK-MEL-5 melanoma -13.7%

C#CC[C@@H]1C[C@]2(C)[C@H]3CC[C@@H]4[C@H]5C(C(=C)C)CC[C@]5(C(=O)NCCCCN)CC[C@@]4(C)[C@]3(C)CC[C@H]2C(C)(C)[C@H]1OC(C)=O (some centres not stated)
active: HCT-15 colon -66.1% | HT29 colon -61.3% | SNB-75 CNS -97.3% | U251 CNS -86.6% | PC-3 prostate 6.29% | UACC-62 melanoma -36.1% | LOX IMVI melanoma -83.4%
inactive: SK-MEL-5 melanoma 89.9% | SK-MEL-28 melanoma 67.9%

CC(C)=CCC[C@H](C)c1ccc(C)c2c1OCN(CCO)C2
inactive: HCT-15 colon 105% | HT29 colon 68.7% | SNB-75 CNS 58.7% | U251 CNS 85.1% | PC-3 prostate 76.9% | SK-MEL-5 melanoma 81.2% | UACC-62 melanoma 96.1% | LOX IMVI melanoma 100% | SK-MEL-28 melanoma 111%

CN1CCN(Cc2ccc(NC(=O)c3ccc(C#N)c(C#Cc4cnc(N)c5ncccc45)c3)cc2C(F)(F)F)CC1
active: HCT-15 colon 1.93% | HT29 colon 4.28%
inactive: SNB-75 CNS 112% | U251 CNS 55.6% | PC-3 prostate 81.1% | SK-MEL-5 melanoma 87% | UACC-62 melanoma 58.8% | LOX IMVI melanoma 82.5%

N#CC1=C(N)Oc2nc[nH]c(=O)c2C1c1cccs1 (configuration not stated)
inactive: HCT-15 colon 99.8% | HT29 colon 99% | SNB-75 CNS 92.6% | U251 CNS 96.3% | PC-3 prostate 97.9% | SK-MEL-5 melanoma 102% | UACC-62 melanoma 104% | LOX IMVI melanoma 100% | SK-MEL-28 melanoma 102%

Cc1ccc(N=CNN=C(N)N)cc1
inactive: HCT-15 colon 100% | HT29 colon 105% | SNB-75 CNS 96.8% | U251 CNS 97.2% | PC-3 prostate 107% | SK-MEL-5 melanoma 105% | UACC-62 melanoma 89.8% | LOX IMVI melanoma 113% | SK-MEL-28 melanoma 106%

CCCOC(=O)C1c2cc3c(cc2CC(C)C1C(=O)OCCC)OCO3 (configuration not stated)
inactive: HCT-15 colon 108% | HT29 colon 72% | SNB-75 CNS 85.6% | U251 CNS 95.2% | PC-3 prostate 82.9% | SK-MEL-5 melanoma 92.4% | UACC-62 melanoma 75.4% | LOX IMVI melanoma 65.4% | SK-MEL-28 melanoma 103%

O=[N+]([O-])c1cccc([I+]c2ccccc2)c1
active: SK-MEL-5 melanoma -2.62%
inactive: HCT-15 colon 52.5% | HT29 colon 27.3% | SNB-75 CNS 46.9% | U251 CNS 52.1% | PC-3 prostate 59.1% | UACC-62 melanoma 52.2% | LOX IMVI melanoma 36.2% | SK-MEL-28 melanoma 61.5%

COc1ccc(/C(=C\c2ccc3c(c2)OCO3)C(=O)Nc2nc3ccccc3s2)cc1
inactive: HCT-15 colon 93.2% | HT29 colon 94.6% | SNB-75 CNS 103% | U251 CNS 101% | PC-3 prostate 106% | SK-MEL-5 melanoma 98.9% | UACC-62 melanoma 102% | LOX IMVI melanoma 100% | SK-MEL-28 melanoma 104%

COc1ccc(Nc2ncnc3c2sc2nc(C)cc(C)c23)cc1
inactive: HCT-15 colon 96% | HT29 colon 105% | SNB-75 CNS 74.4% | U251 CNS 103% | PC-3 prostate 92.7% | SK-MEL-5 melanoma 99.8% | UACC-62 melanoma 100% | LOX IMVI melanoma 96.7% | SK-MEL-28 melanoma 105%

SCc1ccc(CS)cc1
inactive: HCT-15 colon 105% | HT29 colon 120% | SNB-75 CNS 109% | U251 CNS 101% | PC-3 prostate 98.1% | SK-MEL-5 melanoma 95.7% | UACC-62 melanoma 105% | LOX IMVI melanoma 96.2% | SK-MEL-28 melanoma 112%

CSC(=S)N/N=C(\C)c1ccccn1
inactive: HCT-15 colon 34.7% | HT29 colon 25.9% | SNB-75 CNS 35.5% | U251 CNS 13.9% | PC-3 prostate 27% | LOX IMVI melanoma 12.7% | SK-MEL-28 melanoma 42.4%
active: SK-MEL-5 melanoma -47.7% | UACC-62 melanoma -22.3%

COc1ccc(CCN2COc3c([C@@H](C)CCC=C(C)C)ccc(C)c3C2)cc1OC
inactive: HCT-15 colon 29.5% | SNB-75 CNS 62.8% | U251 CNS 49.8% | PC-3 prostate 47.6% | SK-MEL-5 melanoma 18.2% | UACC-62 melanoma 65.5% | LOX IMVI melanoma 64.3% | SK-MEL-28 melanoma 69.4%
active: HT29 colon 8.29%

COc1ccc(-c2n[nH]nc2-c2cc(OC)c3c(c2)OCO3)cc1
active: HCT-15 colon 6.08% | HT29 colon -9.19% | U251 CNS 1.06% | PC-3 prostate -7.05% | SK-MEL-5 melanoma -1.56% | LOX IMVI melanoma -4.34%
inactive: SNB-75 CNS 25.4% | UACC-62 melanoma 28% | SK-MEL-28 melanoma 46.3%

NNC(=O)Cc1ccccc1
inactive: HCT-15 colon 82.7% | HT29 colon 101% | SNB-75 CNS 77.8% | U251 CNS 91.8% | PC-3 prostate 56.9% | SK-MEL-5 melanoma 96.9% | UACC-62 melanoma 45.8% | LOX IMVI melanoma 50.7% | SK-MEL-28 melanoma 108%
